Assay results published in PubChem BioAssay (Tox21).
Several values for one entry are separate records, joined by “and”; a condition that tells them apart may be missing. Identical values can stand only once. Results filed as inconclusive are left out. Activity calls are given as the source filed them. Unless noted, the call rests on the fitted dose curve.

System: not listed separately
Assay: qHTS assay to identify small molecule antagonists of the sonic hedgehog signaling (Shh) pathway (AID 1259369); further: nearly all actives have a fitted effect of over 45% in size; further: potency means the concentration at half of the fitted maximal effect
Details: NIH/3T3 Gli1-Luc reporter, Shh antagonist, luminescence 24 h; series mostly up to 92.4 µM; activity change, negative = inhibition: at the top concentration
Procedure, shortened: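 Read-out is luminescence from a firefly luciferase gene controlled by the Gli1 response element, in 3T3Gli1-Luc cells pre-incubated 4hr then exposed to compounds and conditioned medium for 24hr.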
On the % scale 0 is the no-effect control and ±100 the full control effect.

| Structure (SMILES) | Potency | activity change, negative = inhibition |
| --- | --- | --- |
| CCCCCCCCCCCCCCn1cc[n+](C)c1 | 122 nM (active) and 42.8 nM (active) |  |
| CC(Cc1ccc(OCC(=O)O)cc1)NCC(O)c1csc(C(F)(F)F)n1 (configuration not stated) |  | 8.8% (inactive) |
| CCC(C)Br (configuration not stated) |  | -5.29% (inactive) |
| O=[N+]([O-])c1ccccc1-c1ccccc1 |  | 0.909% (inactive) |
| CCN(CC)C(=S)S | 5.49 µM (active) and 2.42 µM (active) |  |
| Cc1c([N+](=O)[O-])c(C)c([N+](=O)[O-])c(C(C)(C)C)c1[N+](=O)[O-] |  | -6.3% (inactive) |
| CCCCON=O |  | 0.393% (inactive) |
| CCNS(=O)(=O)C(F)(F)C(F)(F)C(F)(F)C(F)(F)C(F)(F)C(F)(F)C(F)(F)C(F)(F)F | 32.9 µM (active) |  |
| OCC(Br)CBr (configuration not stated) |  | 80.2% (inactive) |
| [O]=[Cr][O][Cr]=[O] |  | 18.5% (inactive) |
| CC(=O)[O-].CC(=O)[O-].O.O.[Zn+2] |  | 7.49% (inactive) |
| CC1=C2C[C@H]3[C@@H](CC=C4C[C@@H](O)CC[C@@]43C)[C@@H]2CC[C@]12O[C@@H]1C[C@H](C)CN[C@H]1[C@H]2C | 0.266 µM (active) |  |
| Oc1cc(Cl)c(Cl)c(Cl)c1Cl | 26.7 µM (active) |  |
| CCCCC(CC)COC(=O)c1ccccc1C(=O)OCC(CC)CCCC (configuration not stated) |  | 30% (inactive) |
| CN1C(=O)[C@@H](NC(=O)c2cc3ccccc3[nH]2)N=C(c2ccccc2)c2ccccc21 |  | -4.63% [at 42.5 µM] (inactive) |
| [Cl-].[Cl-].[Cl-].[Yb+3] |  | -24.6% (inactive) |
| CSC(=O)c1c(C(F)F)nc(C(F)(F)F)c(C(=O)SC)c1CC(C)C |  | -3.61% (inactive) |

| Structure (SMILES) | Potency | activity change, negative = inhibition |
| --- | --- | --- |
| CN(C)c1ccc(N)cc1 | 13.4 µM (active) |  |
| CNC(C)(C)Cc1ccccc1 |  | 5.04% [at 42.5 µM] (inactive) |
| CCN(CC)CCN1C(=O)CN=C(c2ccccc2F)c2cc(Cl)ccc21 |  | -12.7% [at 42.5 µM] (inactive) |
| CC(=O)C(Cl)C(=O)N(C)C (configuration not stated) |  | -16.8% (inactive) |
| CCC(C)Nc1c([N+](=O)[O-])cc(C(C)(C)C)cc1[N+](=O)[O-] (configuration not stated) |  | -5.37% (inactive) |
| CCn1cc[n+](C)c1 (tested in a mixture with another compound) |  | 19.9% (inactive) |
| CCC1COC(Cn2cncn2)(c2ccc(Cl)cc2Cl)O1 (configuration not stated) | 54.5 µM (active) |  |
| O=[N+]([O-])c1ccc(CCl)cc1 |  | -4.41% (inactive) |
| CC(C)N(C(=O)SC/C(Cl)=C/Cl)C(C)C |  | 23% (inactive) |
| COc1ccc(Cc2nccc3cc(OC)c(OC)cc23)cc1OC | 1.88 µM (active) |  |
| CCCCCCC[CH2][Sn]([Cl])([Cl])[CH2]CCCCCCC |  | 10.9% (inactive) |
| CC(C)N(C(=O)CCl)c1ccccc1 | 12.2 µM (active) and 9.69 µM (active) |  |
| N#Cc1ccc(N(CC(N)=O)CC(F)(F)F)cc1C(F)(F)F |  | -18.7% (inactive) |
| Oc1cccc(Cl)c1Cl |  | -11.1% (inactive) |
| ClC1=C(Cl)[C@]2(Cl)[C@@H]3[C@H]4C[C@H]([C@@H]5O[C@H]45)[C@@H]3[C@@]1(Cl)C2(Cl)Cl | 24.3 µM (active) |  |
| CC(=O)[O-].CC(=O)[O-].CC(=O)[O-].[Sb+3] |  | 2.99% [at 3.27 µM] (inactive) |

Target: Estrogen receptor beta (Homo sapiens) (UniProt Q92731)
Assay: qHTS assay to identify small molecule agonists of the estrogen receptor beta (ER-beta) signaling pathway (AID 1259377; active means well fitted activation curve with a large enough effect in the signal ratio in the repeat runs, not every such curve was filed as active; the % refers to the signal ratio)
Details: ER-beta-UAS-bla HEK293T, beta-lactamase FRET ratio, 16 h; series mostly up to 92.4 µM; activation: at the top concentration
Procedure, shortened: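 Read-out: beta-lactamase FRET fluorescence. Cell line: ER-beta-UAS-bla HEK293T in 2% charcoal-stripped FBS. Exposure: 16 hr at 37C. Substrate step: 2 h at room temperature.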

Chain of Estrogen receptor beta (Homo sapiens) (Q92731 whole entry, looked up): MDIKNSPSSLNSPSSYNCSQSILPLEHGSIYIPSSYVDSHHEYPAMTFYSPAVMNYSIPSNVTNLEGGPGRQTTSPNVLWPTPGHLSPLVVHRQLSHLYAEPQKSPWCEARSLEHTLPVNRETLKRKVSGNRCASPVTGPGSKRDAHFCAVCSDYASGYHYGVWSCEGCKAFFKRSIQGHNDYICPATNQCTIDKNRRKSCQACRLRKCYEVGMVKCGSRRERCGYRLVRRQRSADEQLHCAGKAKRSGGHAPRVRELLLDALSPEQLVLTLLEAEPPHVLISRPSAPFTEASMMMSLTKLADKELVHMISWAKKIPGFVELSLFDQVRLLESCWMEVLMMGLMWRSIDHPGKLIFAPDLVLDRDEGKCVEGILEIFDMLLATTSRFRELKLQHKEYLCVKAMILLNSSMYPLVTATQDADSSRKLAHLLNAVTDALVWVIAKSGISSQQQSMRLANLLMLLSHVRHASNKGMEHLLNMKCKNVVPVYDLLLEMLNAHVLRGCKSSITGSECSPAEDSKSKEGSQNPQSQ

| Structure (SMILES) | activation |
| --- | --- |
| CCCCCCCCCCCCCCn1cc[n+](C)c1 | 0.684% (inactive) |
| CC(Cc1ccc(OCC(=O)O)cc1)NCC(O)c1csc(C(F)(F)F)n1 (configuration not stated) | -0.328% (inactive) |
| CCC(C)Br (configuration not stated) | -2.8% (inactive) |
| O=[N+]([O-])c1ccccc1-c1ccccc1 | 10.6% (inactive) |
| OCC(Br)CBr (configuration not stated) | -0.357% (inactive) |
| [O]=[Cr][O][Cr]=[O] | -1.95% (inactive) |
| Oc1cc(Cl)c(Cl)c(Cl)c1Cl | -7.1% (inactive) |
| CSC(=O)c1c(C(F)F)nc(C(F)(F)F)c(C(=O)SC)c1CC(C)C | -0.0419% (inactive) |
| CN(C)c1ccc(N)cc1 | -3.43% (inactive) |
| CCN(CC)CCN1C(=O)CN=C(c2ccccc2F)c2cc(Cl)ccc21 | -1.54% [at 42.5 µM] (inactive) |
| CC(=O)C(Cl)C(=O)N(C)C (configuration not stated) | 5.13% (inactive) |
| CCC(C)Nc1c([N+](=O)[O-])cc(C(C)(C)C)cc1[N+](=O)[O-] (configuration not stated) | 0.0835% (inactive) |
| CCC1COC(Cn2cncn2)(c2ccc(Cl)cc2Cl)O1 (configuration not stated) | -3.62% (inactive) |
| O=[N+]([O-])c1ccc(CCl)cc1 | -0.624% (inactive) |
| CC(C)N(C(=O)SC/C(Cl)=C/Cl)C(C)C | -0.806% (inactive) |
| c1ccc(Nc2ccc(Nc3ccccc3)cc2)cc1 | 0.883% (inactive) |
| COc1ccc(Cc2nccc3cc(OC)c(OC)cc23)cc1OC | -0.0388% [at 42.5 µM] (inactive) |
| CCCCCCC[CH2][Sn]([Cl])([Cl])[CH2]CCCCCCC | -7.06% (inactive) |
| CC(C)N(C(=O)CCl)c1ccccc1 | -9.9% (inactive) |
| N#Cc1ccc(N(CC(N)=O)CC(F)(F)F)cc1C(F)(F)F | 0.356% (inactive) |

Target: Estrogen receptor beta (Homo sapiens) (UniProt Q92731)
Assay: qHTS assay to identify small molecule antagonists of the estrogen receptor beta (ER-beta) signaling pathway (AID 1259378; active means well fitted inhibition curve with a large enough effect in the signal ratio in the repeat runs, not every such curve was filed as active; the % refers to the signal ratio; further: potency means the concentration at half of the fitted maximal effect)
Details: ER-beta-UAS-bla HEK293T, beta-lactamase FRET ratio, 16 h; series mostly up to 92.4 µM; activity, negative = inhibition: at the top concentration
Procedure, shortened: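 Antagonist mode: compounds added to beta-lactamase reporter HEK293T ER-beta-UAS cells stimulated with E2 (1nM final), 16 hr at 37C. LiveBLAzer B/G FRET substrate, 2 hours room temperature, fluorescence read-out.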

| Structure (SMILES) | activity, negative = inhibition | Potency |
| --- | --- | --- |
| CCCCCCCCCCCCCCn1cc[n+](C)c1 | 1.74% (inactive) |  |
| O=[N+]([O-])c1ccccc1-c1ccccc1 | 4.23% (inactive) |  |
| OCC(Br)CBr (configuration not stated) | 13.6% (inactive) |  |
| [O]=[Cr][O][Cr]=[O] | -4.54% (inactive) |  |
| CN(C)c1ccc(N)cc1 |  | 23.7 µM (active) |
| C[C@H]1[C@H](c2ccc(Cl)cc2)SC(=O)N1C(=O)NC1CCCCC1 | -30.4% (inactive) |  |
| CCN(CC)CCN1C(=O)CN=C(c2ccccc2F)c2cc(Cl)ccc21 | -11.7% [at 42.5 µM] (inactive) |  |
| CCC(C)Nc1c([N+](=O)[O-])cc(C(C)(C)C)cc1[N+](=O)[O-] (configuration not stated) | -7.99% (inactive) |  |
| CCC1COC(Cn2cncn2)(c2ccc(Cl)cc2Cl)O1 (configuration not stated) | -14.2% (inactive) |  |
| O=[N+]([O-])c1ccc(CCl)cc1 | 7.35% (inactive) |  |
| COc1ccc(Cc2nccc3cc(OC)c(OC)cc23)cc1OC | 1.04% [at 42.5 µM] (inactive) |  |
| CCCCCCC[CH2][Sn]([Cl])([Cl])[CH2]CCCCCCC |  | 48.5 µM (active) |
| CC(C)N(C(=O)CCl)c1ccccc1 |  | 9.69 µM (active) |
| N#Cc1ccc(N(CC(N)=O)CC(F)(F)F)cc1C(F)(F)F | -1.52% (inactive) |  |
